Experimental data as given in paper PMC5540273 (PLoS ONE, 2017).

Columns and labels:
Details in all cases: concentration: 1 μM,replicates: in singlicate; n = 1
PCTK2 = system: T1, PCTK2
T1 construct: gene CDK17

PCTK3 = system: T2, PCTK3
T2 construct: gene CDK18

PDGFRA = system: PDGFRA
PDGFRB = system: PDGFRB
PDPK1 = system: PDPK1
PFTAIRE2 = system: PFTAIRE2
PFTK1 = system: T3, PFTK1
T3 construct: gene CDK14

PHKG1 = system: PHKG1
PHKG2 = system: PHKG2
PIK3C2B = system: PIK3C2B
PIK3C2G = system: PIK3C2G
PIK3CA = system: PIK3CA
PIK3CB = system: PIK3CB
PIK3CD = system: PIK3CD
PIK3CG = system: PIK3CG
PIK4CB = system: T4, PIK4CB
T4 construct: gene PI4KB

PIKFYVE = system: PIKFYVE
PIM1 = system: PIM1
PIM2 = system: PIM2
PIM3 = system: PIM3
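Further: KINOMEscan kinase panel screen.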

| SMILES | %Inh (PCTK2) [%] | %Inh (PCTK3) [%] | %Inh (PDGFRA) [%] | %Inh (PDGFRB) [%] | %Inh (PDPK1) [%] | %Inh (PFTAIRE2) [%] | %Inh (PFTK1) [%] | %Inh (PHKG1) [%] | %Inh (PHKG2) [%] | %Inh (PIK3C2B) [%] | %Inh (PIK3C2G) [%] | %Inh (PIK3CA) [%] | %Inh (PIK3CB) [%] | %Inh (PIK3CD) [%] | %Inh (PIK3CG) [%] | %Inh (PIK4CB) [%] | %Inh (PIKFYVE) [%] | %Inh (PIM1) [%] | %Inh (PIM2) [%] | %Inh (PIM3) [%] |
| --- | --- | --- | --- | --- | --- | --- | --- | --- | --- | --- | --- | --- | --- | --- | --- | --- | --- | --- | --- | --- |
| Cl.Cl.NC[C@H](CC1CCCCC1)NC(=O)c1cc(Br)c(-c2ccnc3[nH]ccc23)s1 [GSK1581427] | 0 | 0 | 22 | 75 | 0 | 63 | 28 | 20 | 19 | 0 | 0 | 0 | 0 | 0 | 0 | 1 | 0 | 1 | 0 | 0 |
| Cc1ccc(-n2nc(C(C)(C)C)cc2NC(=O)Nc2ccc(OCCN3CCOCC3)c3ccccc23)cc1 [GW839464] | 13 | 2 | 0 | 87 | 0 | 0 | 2 | 0 | 8 | 0 | 0 | 0 | 0 | 0 | 0 | 0 | 0 | 0 | 9 | 0 |
| Cl.Oc1cc(-c2nc(-c3ccccc3)[nH]c2-c2ccncc2)ccc1Cl [SB-386023] | 0 | 0 | 0 | 11 | 2 | 23 | 0 | 0 | 0 | 7 | 19 | 0 | 14 | 0 | 0 | 14 | 87 | 0 | 3 | 0 |
| C=CC(=O)Nc1cc2c(Nc3ccc(F)c(Cl)c3)ncnc2cc1OCCCN1CCOCC1 [GW781483] | 0 | 0 | 77 | 15 | 0 | 15 | 0 | 0 | 0 | 2 | 0 | 0 | 60 | 0 | 42 | 21 | 20 | 2 | 0 | 0 |
| CN(C)CC(O)COc1ccc(Nc2nccc(-c3cnn4nc(N5CCOCC5)ccc34)n2)cc1 (stereo not shown) [GW767488] | 91.9 | 52 | 56 | 60 | 0 | 16 | 46 | 38 | 81 | 43 | 20 | 33 | 35 | 37 | 63 | 46 | 68 | 15 | 0 | 35 |
| Cc1ccc2c(-c3ccncc3)c(-c3ccc(F)cc3)nn2c1.Cl [GW461484] | 0 | 11 | 0 | 8 | 0 | 0 | 0 | 33 | 0 | 0 | 0 | 0 | 25 | 0 | 1 | 0 | 0 | 0 | 0 | 16 |
| Cc1occc1-c1nc(N)c(OC[C@@H](N)Cc2c[nH]c3ccccc23)cc1-c1cc2c(C)n[nH]c2cn1 [GSK1660450] | 0 | 0 | 0 | 49 | 0 | 100 | 45 | 84 | 11 | 0 | 7 | 0 | 0 | 10 | 0 | 0 | 0 | 97.3 | 99.2 | 97.7 |
| CC(C)N1C(=O)Cc2cc(Nc3ncc(C(F)(F)F)c(NCc4cccc(S(C)(=O)=O)c4)n3)ccc21 | 20 | 7 | 36 | 71 | 0 | 6 | 14 | 0 | 26 | 3 | 28 | 6 | 29 | 0 | 5 | 28 | 27 | 5 | 0 | 9 |
| C[C@@H](Oc1cc(-c2cnn(C3CCNCC3)c2)cnc1N)c1c(Cl)ccc(F)c1Cl | 4 | 6 | 23 | 0 | 14 | 1 | 0 | 24 | 7 | 10 | 8 | 14 | 18 | 0 | 9 | 3 | 5 | 0 | 0 | 3 |
| Cc1n[nH]c2ccc(-c3cc(OC[C@@H](N)Cc4ccccc4)cnc3-c3ccoc3)cc12.O=C(O)C(F)(F)F.O=C(O)C(F)(F)F [GSK507358] | 0 | 0 | 0 | 50 | 0 | 0 | 9 | 0 | 0 | 0 | 0 | 0 | 0 | 0 | 0 | 0 | 8 | 29 | 90 | 47 |
| C[C@H]1Oc2cc(cnc2N)-c2c(nn(C)c2C#N)CN(C)C(=O)c2ccc(F)cc21 | 1 | 29 | 0 | 10 | 41 | 10 | 12 | 54 | 100 | 0 | 20 | 0 | 0 | 0 | 0 | 0 | 19 | 21 | 19 | 12 |
| CC(C)Nc1cc(-c2ccc3c(N)n[nH]c3c2)nc(N)n1 [GSK2221681] | 0 | 10 | 1 | 5 |  | 10 | 0 | 11 | 0 | 0 | 0 | 0 | 0 | 0 | 0 | 7 | 0 | 15 | 0 | 0 |
| Cc1cc(C(=O)Nc2ccc(Oc3ccc4nc(NC(=O)C5CC5)cn4n3)cc2)nn1-c1ccccc1 | 17 | 4 | 97.7 | 100 | 8 | 0 | 0 | 49 | 0 | 0 | 2 | 0 | 0 | 0 | 0 | 0 | 1 | 2 | 2 | 0 |
| CCN(CC)CCCCNc1ncc2cc(-c3c(Cl)cccc3Cl)c(NC(=O)NC(C)(C)C)nc2n1 | 0 | 0 | 90.1 | 100 | 0 | 0 | 0 | 0 | 0 | 27 | 6 | 8 | 91.6 | 15 | 2 | 0 | 21 | 0 | 13 | 0 |
| CN(C)CCOc1ccc(-c2cc(-c3c[nH]nc3-c3ccccn3)ccn2)cc1 [GW835314] | 7 | 2 | 29 | 20 | 15 | 19 | 1 | 47 | 0 | 0 | 5 | 0 | 11 | 2 | 0 | 36 | 0 | 13 | 0 | 0 |
| Cl.Cl.NC[C@H](Cc1ccc(C(F)(F)F)cc1)NC(=O)c1cc(Br)c(-c2ccnc3[nH]ccc23)s1 [GSK1487252] | 0 | 0 | 28 | 54 | 0 | 5 | 0 | 0 | 0 | 0 | 61 | 0 | 0 | 0 | 0 | 0 | 12 | 35 | 0 | 0 |
| CCN(CC)CCOc1ccc(Nc2ncc3cc(-c4c(Cl)cccc4Cl)c(=O)n(C)c3n2)cc1 [SB-601273] | 24 | 0 | 99.8 | 100 | 0 | 19 | 0 | 0 | 30 | 85 | 11 | 6 | 30 | 40 | 21 | 5 | 48 | 0 | 0 | 0 |
| CNC(=O)c1ccccc1Sc1ccc2c(/C=C/c3ccccn3)n[nH]c2c1 | 0 | 8 | 99.9 | 100 | 0 | 14 | 2 | 16 | 0 | 0 | 0 | 0 | 0 | 11 | 2 | 0 | 43 | 0 | 0 | 6 |
| CCn1c(-c2nonc2N)nc2c(C#CC(C)(C)O)nc(OCCN)cc21.Cl.Cl [GSK902056] | 0 | 0 | 0 | 4 | 0 | 0 | 0 | 0 | 0 | 0 | 0 | 0 | 0 | 5 | 0 | 9 | 19 | 25 | 0 | 11 |
